A selection: hits, their analogues and other compounds. The true share with any hit is near 17%.
TDP1 cell noCPT: qHTS for Inhibitors of human tyrosyl-DNA phosphodiesterase 1 (TDP1): qHTS in cells in absence of CPT | DT40 Tdp1-/- hTDP1 cells, no CPT, ATP luminescence, 48 h | Potency, µM (top dose mostly 46.2 µM), inactives show at the highest dose activity change, negative = growth inhibition, actives largely listed as inhibitors | 420,000 compounds, 15% hits; note: % is set by controls: 0 for no effect and ±100 for the full control effect; nearly all actives have a fitted effect of over 55% in size
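Cells were dispensed at 400 per well, compounds added by pin tool, plates incubated ≥48 hr at 37 °C, then CellTiter-Glo added for 30 min at room temperature before luminescence reading. Line: DT40 Tdp1-/- complemented with hTDP1; camptothecin omitted.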
S2 tox: Viability Counterscreen for Primary qHTS for Inhibitors of ATXN expression; S2 cells (HEK-293 line with an ATXN2-luciferase reporter) viability, CellTiter-Fluor protease fluorescence, 24 h; Potency, µM (highest dose often 56.7 µM), actives largely listed as cytotoxic; 400,000 compounds, 0.49% hits; AID 651635, 2014; note: nearly all actives have a fitted effect of over 40% in size
HepG2 tox: qHTS for Inhibitors of TGF-b: Cytotox Counterscreen; HepG2 CAGA-GFP viability, ATP luminescence, 18 h; Potency, µM (doses to about 46.1 µM), for inactives: at the top dose activity change, negative = cytotoxicity, actives largely listed as cytotoxic; 410,000 compounds, 0.76% hits
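CellTiter-Glo luminescence gave cytotoxicity after 18 hours at 37 degrees C. The cells were HepG2 CAGA-GFP in 1% FBS DMEM, stimulated with 500 pg/mL TGF-beta after compound addition. %Activity was normalised to no-cell wells (complete cell-killing) and DMSO (no toxicity), and curves were fitted and classified.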
TDP1 cell CPT: qHTS for Inhibitors of human tyrosyl-DNA phosphodiesterase 1 (TDP1): qHTS in cells in presence of CPT; chicken DT40 Tdp1-/-;hTDP1 cells + 20 nM CPT, ATP luminescence, 48 h; 420,000 compounds, 12% hits; Potency, µM (top dose mostly 46.2 µM), without a hit: top-dose activity change, negative = growth inhibition, actives largely listed as inhibitors; note: % is set by controls: 0 for no effect and ±100 for the full control effect; nearly all actives have a fitted effect of over 55% in size
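Chicken DT40 Tdp1-/- cells stably complemented with human TDP1 were seeded at 400 cells/well in medium containing 20 nM camptothecin, exposed to pin-transferred compounds, and grown at 37 °C for at least 48 hr. Viability was read as ATP luminescence.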
TGFb SMAD3 inh: qHTS for Inhibitors of TGF-b | 410,000 compounds, 1.2% hits | Potency, µM (titrated, usually from 46.1 µM), without a hit: top-dose activity, negative = inhibition, hits mostly inhibitors | HepG2 CAGA-GFP TGF-b/SMAD3 reporter, GFP fluorescence, 18 h; TGF-beta stimulated, 500 pg/mL final | AID 588855, 2011; note: % is set by controls: 0 for no effect and ±100 for the full control effect; nearly all actives have a fitted effect of over 65% in size
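GFP signal (ex488/em500-530) from TGF-beta-stimulated HEPG2 CAGA-GFP cells, 500 pg/mL final, 18 h at 37 degrees C in DMEM plus 1% FBS, normalized to unstimulated and DMSO-stimulated controls.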
ATXN2 expr inh: Primary qHTS for Inhibitors of ATXN expression; 360,000 compounds, 0.72% hits; HEK-293 ATXN2-luciferase reporter, luminescence, 24 h; Potency, µM (series often up to 57 µM), for the others: top-dose activity change, negative = inhibition, actives largely listed as inhibitors; note: % is set by controls: 0 for no effect and ±100 for the full control effect; nearly all actives have a fitted effect of over 55% in size
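qHTS (up to 57 uM final) was run with 24 h compound exposure of reporter cells at 37 °C. Each well was multiplexed: SteadyGlo luminescence measured ATXN2-luciferase expression after a fluorogenic Gly-Phe-AFC viability readout (25 uM final).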
An asterisk follows results filed as active; i = inactive; ? = inconclusive; · = not tested or not shown; [ ] = remark or other dose. Calls come from the whole dose curve; as a rule, active = well fitted curve in the direction sought with a large enough effect; inconclusive = small, poorly fitted or top-dose-only effect, or another doubt; inactive = no such curve, though single readings can be large; an effect the other way counts as inactive or inconclusive. Potency is the fitted concentration of half-maximal effect.

SMILES | TDP1 cell noCPT | S2 tox | HepG2 tox | TDP1 cell CPT | TGFb SMAD3 inh | ATXN2 expr inh
O=C(N/N=C/c1cc2ccccc2nc1Cl)[C@H]1C[C@@H]1c1ccccc1 | 16.4µM* | i | 18.1% | 20.6µM* | -12.3% | -4.0%
COc1ccc(-c2cn(-c3ccc(C)cc3C)c(=O)[nH]2)cc1OC | ? | i | -6.0% | 14.6µM* | -11.6% | -8.5%
COc1ccc(C(=O)Nc2nc3c(s2)CCCC3)cc1Cl | 14.6µM* | · | -36.7% | ? | ? | ·
c1ccc(COC2COC3C(OCc4ccccc4)COC23)cc1 (stereo not given) | -2.7% | i | 0.8% | -1.2% | 2.0% | 4.1%
CCCN(CCC)C(=O)c1cc2c(=O)n3cccc(C)c3nc2s1 | 18.4µM* | i | -16.8% | ? | 0.0% | -1.8%
Clc1cccc2c3c([nH]c12)CCNC3 | -20.3% | i | -13.9% | 10.6% | 6.8% | -15.7%
Cc1cc(N/N=C/c2cccc(F)c2)nc(NCc2ccccc2)n1 | 13µM* | ? | -29.3% | ? | ? | -17.9%
CNc1nc(NCc2ccccc2)c2sccc2n1 | 16.4µM* | i | -26.0% | 18.4µM* | ? | -13.4%
Cn1ncc2c(Nc3ccc(Cl)cc3)ncnc21 | ? | i | -10.6% | ? | 4.6% | ·
O=C(Nc1cccc([N+](=O)[O-])c1)c1ccc([N+](=O)[O-])o1 | 3.66µM* | ? | -63.3% | 1.84µM* | ? | ·
C#CCOCCOCCOCCNc1nc(N2CCOCC2)nc(N2CCN(C(=O)CCCCCCCCCCNC(=O)[C@@H]([C@H](C)O)n3cc(C)nn3)CC2)n1 | 16.4µM* | i | -13.2% | ? | -8.3% | -9.0%
O=C(CN1CCCCCCC1)N/N=C/c1ccc([N+](=O)[O-])o1 | ? | i | 20µM* | ? | 12.6µM* | -20.3%
COC(=O)[C@@H]1CCCN1Cc1c(C(=O)N2CCCCC2)nc2c(C)cccn12 | -7.3% | i | 0.7% | 3.1% | -1.9% | -6.8%
CCNC(=O)c1ccc2nc(-c3ccccc3)c(-c3ccccc3)nc2c1 | 11.2µM* | · | -4.1% | 11.2µM* | -6.6% | ·
C[C@@H]1CN([C@@H](C)CO)C(=O)CCCn2nncc2CO[C@H]1CN(C)S(=O)(=O)c1cccs1 | 0.3% | i | -5.4% | -3.8% | -1.5% | -6.0%
Cc1sc(C(C2C(=O)CC(C)(C)CC2=O)C2C(=O)CC(C)(C)CC2=O)cc1[N+](=O)[O-] | 23.1µM* | ? | -45.7% | ? | ? | ·
Cc1cccc(NC(=O)c2cc3c(=O)n4cccc(C)c4nc3s2)c1C | 2.31µM* | i | -41.1% | 1.84µM* | -13.2% | 16.0%
COC(=O)c1cc(N/C(N)=N/c2nc(C)cc(C)n2)cc(C(=O)OC)c1 | ? | ? | -25.3% | ? | -2.1% | ·
O=C(c1ccncc1)N1CCC2(CC1)CN(C(c1ccccc1)c1ccccc1)C2 | -2.8% | · | · | 7.4% | · | ·
COc1ccc2nc3sc(C(=O)Nc4cc(Cl)c(OC)cc4OC)cc3cc2c1 | 5.8µM* | i | -0.5% | ? | -24.6% | 12.0%
O=C1CCCN1CCC(=O)N1CCCC(Nc2ccc(F)c(F)c2)C1 (stereo not given) | -14.1% | i | -6.4% | -0.6% | 2.4% | 26.5%
Cc1ccc(/C=N/Nc2nc(C)cc(C)n2)cc1 | ? | i | 4.7% | 15.8% | 2.2% | -4.3%
C(#Cc1ccccc1)C[N+]1(CC#Cc2cccc3ccccc23)CCCC1 | 0.058µM* | i | -9.7% | 0.651µM* | ? | ?
O=[N+]([O-])c1ccc(/C=N/Nc2ncc(-c3ccccc3)cn2)cc1 | 0.5% | · | -1.3% | 3.6% | 4.0% | -25.8%
COc1ccc(CCNC(=O)c2nc(-c3ccc(Cl)cc3)n3c2CCCCC3)c(OC)c1 | 9.2µM* | ? | -24.9% | 10.3µM* | 8.91µM* | ?
SMILES | TDP1 cell noCPT | S2 tox | HepG2 tox | TDP1 cell CPT | TGFb SMAD3 inh | ATXN2 expr inh
COc1ccc(NC(=O)Nc2nnc(-c3ccccc3SCc3ccccc3)s2)cc1 | 6.51µM* | i | -23.7% | 18.4µM* | -7.6% | -6.4%
COc1ccc(N(C(=O)c2snc(C(N)=O)c2N)C(C(=O)NC2CCCCC2)c2ccc(F)cc2)c(OC)c1 (stereo not given) | ? | i | -2.0% | 2.91µM* | -7.6% | -29.0%
NS(=O)(=O)c1ccc(NC(=O)COC(=O)CC2Sc3ccccc3NC2=O)cc1 (stereo not given) | 1.1% | i | 1.4% | -0.2% | 5.5% | 28.7%
COc1ccc(OC)c(Nc2nc(=O)c3cccnc3s2)c1 | -20.6% | i | -6.9% | 20.6µM* | -10.9% | -4.1%[11.3 µM]
Cc1ccc(C2=Nc3ccccc3N(CC(=O)NCc3ccc(Cl)cc3)C(=O)C2)cc1C | 14.6µM* | i | -7.7% | ? | -26.8% | 18.7%
O=C(COC(=O)C1(c2ccc(Cl)cc2)CCCC1)NC1CCS(=O)(=O)C1 (stereo not given) | ? | i | -19.1% | ? | 2.4% | -11.9%
O=C1/C(=C/c2ccncc2)SC(=S)N1N1CCOCC1 | ? | ? | -1.6% | 13µM* | -1.0% | -6.3%
Oc1ccccc1/C=N/Nc1nccnc1Cl | 2.91µM* | ? | -30.5% | 4.61µM* | 0.0% | ?
COc1cccc(OC)c1C(=O)Nc1ccccc1C(=O)N1CCCCCC1 | -0.6% | i | -10.1% | -3.2% | -18.4% | 5.7%
COc1cccc(-n2c(SC)nnc2C2CCN(CCC(C)c3ccc(C)o3)CC2)c1 (stereo not given) | ? | i | · | ? | · | ·
CC(=O)C1=C(c2ccccc2)N(C(C)=O)n2c(nnc2C2CCCCC2)S1 | 4.61µM* | · | 11.2µM* | ? | 11.2µM* | ·
Cc1ccc(NC(=O)CSC2=Nc3ccccc3C3=NC(Cc4ccccc4)C(=O)N23)cc1C (stereo not given) | 13µM* | ? | -18.1% | 9.2µM* | 6.6% | -1.4%
COc1ccc(-n2cc(C(=O)NCc3ccccc3)c3ccccc3c2=O)cc1 | ? | · | -2.8% | -3.0% | -6.4% | ·
CCOC(=O)CNC(=S)n1cnc(N)n1 | ? | i | -5.5% | -15.9% | ? | 13.3%

Compound activity as filed in PubChem BioAssay.
